The campaign covered roughly 39,000 compounds. About 1,500 (3.8%) were called active. Shown is part of a subset that was picked to be rich in actives.
Each compound was assayed on HSkMC (human skeletal muscle cells) (assay: cytotoxicity call (relative viability < 0.9)). Details: 10 µM.

SMILES | cytotoxicity call
COc1ccc2c3c([nH]c2c1)[C@H](CO)N(Cc1ccncc1)C[C@]13CCN(CC1)Cc1ccc(cc1)-c1ccccn1 | inactive
C[C@@H]1CN([C@@H](C)CO)C(=O)c2cc(NC(=O)Nc3ccc(F)cc3)ccc2O[C@@H](C)CCCCO[C@H]1CN(C)C(=O)Cc1ccccc1 | inactive
C[C@@H]1CN([C@@H](C)CO)C(=O)c2cccc(NS(=O)(=O)c3ccc(Cl)cc3)c2O[C@@H]1CN(C)Cc1ccc(-c2ccccc2)cc1 | active
Cc1ccc(S(=O)(=O)Nc2ccc3c(c2)C(=O)N([C@H](C)CO)C[C@H](C)[C@H](CN(C)Cc2ccncc2)OCCCC[C@H](C)O3)cc1 | inactive
CN1CCN(C(=O)C[C@@H]2CC[C@@H]3[C@H](COc4ccc(NC(=O)C5CCCCC5)cc4C(=O)N3C)O2)CC1 | inactive
NCc1cn(Cc2ccc(Cl)c(Cl)c2)cn1 | inactive
COc1ccc(S(=O)(=O)Nc2ccc3c(c2)C(=O)N([C@@H](C)CO)C[C@@H](C)[C@@H](CN(C)Cc2ccc(Cl)c(Cl)c2)OCCCC[C@@H](C)O3)cc1 | active
COc1ccc(CN(C)C[C@@H]2OCCCC[C@H](C)Oc3ccc(NC(=O)Nc4ccc(C(F)(F)F)cc4)cc3C(=O)N([C@@H](C)CO)C[C@@H]2C)cc1 | active
COCC#Cc1cnc2c(c1)C(=O)N([C@H](C)CO)C[C@@H](C)[C@@H](CN(C)C(=O)c1cnccn1)O2 | inactive
CCOC(=O)C1CCN(c2cn[nH]c(=O)n2)CC1 | inactive
CO[C@H]1CN(C)C(=O)c2cc(NC(=O)Nc3ccccc3F)ccc2OC[C@H](C)N(Cc2ccccc2C(=O)O)C[C@H]1C | inactive
CC(C)NC(=O)N(C)C[C@@H]1OCCCC[C@@H](C)Oc2ccc(NC(=O)Nc3ccc(C(F)(F)F)cc3)cc2C(=O)N([C@@H](C)CO)C[C@H]1C | inactive
O=C(C[C@@H]1CC[C@@H]2[C@H](COC[C@@H](O)CN2S(=O)(=O)c2ccccc2)O1)NCc1ccc2c(c1)OCO2 | inactive
CCCN(C)C[C@H]1OCCCC[C@H](C)Oc2ccc(NC(=O)NC3CCCCC3)cc2C(=O)N([C@@H](C)CO)C[C@H]1C | inactive
Nc1ccn([C@H]2CC[C@@H](CO)O2)c(=O)n1 | inactive
C[C@@H]1CN([C@H](C)CO)C(=O)c2cc(NC(=O)Nc3ccc4c(c3)OCO4)ccc2O[C@@H](C)CCCCO[C@H]1CN(C)Cc1ccccc1 | inactive
C[C@@H]1CCCCO[C@H](CN(C)Cc2ccc(C(F)(F)F)cc2)[C@@H](C)CN([C@H](C)CO)C(=O)c2cc(NC(=O)Nc3ccccc3)ccc2O1 | inactive
C[C@H]1CN([C@@H](C)CO)C(=O)Cc2cc(NC(=O)Nc3ccc(F)cc3)ccc2O[C@H]1CN(C)CC1CCCCC1 | active
COc1ccc([C@H]2CC=CC[C@H](C)Oc3ccccc3C(=O)N(C)[C@H](Cc3ccccc3)C(=O)N2)c(OC)c1 | inactive
Cc1ccc(S(=O)(=O)Nc2ccc3c(c2)C(=O)N([C@@H](C)CO)C[C@H](C)[C@@H](CN(C)C(=O)Nc2ccc(F)cc2)OCCCC[C@@H](C)O3)cc1 | inactive
COc1ccc(S(=O)(=O)Nc2ccc3c(c2)C(=O)N([C@H](C)CO)C[C@H](C)[C@H](CN(C)Cc2ccc(Cl)c(Cl)c2)OCCCC[C@@H](C)O3)cc1 | inactive
Cc1ccccc1-c1ccc2c(c1)O[C@@H](CN(C)C(=O)Nc1ccc(C(F)(F)F)cc1)[C@@H](C)CN([C@@H](C)CO)S2(=O)=O | active
C[C@@H]1CN([C@@H](C)CO)C(=O)c2cc(NC(=O)Nc3ccc(C(F)(F)F)cc3)ccc2O[C@@H]1CN(C)Cc1ccc(-c2ccccc2)cc1 | active
C[C@H]1CN([C@@H](C)CO)C(=O)c2cccc(NC(=O)Nc3ccccc3)c2O[C@@H]1CN(C)Cc1ccc(-c2ccccc2)cc1 | inactive

SMILES | cytotoxicity call
COc1ccccc1CN(C)C[C@@H]1OCc2ccccc2-c2c(n(C)c3ccccc23)C(=O)N([C@H](C)CO)C[C@H]1C | inactive
C#CC[C@H](c1nc2cc(Cl)ccc2c(=O)n1Nc1ccccc1)N(CCCN)C(=O)c1cccc(Cl)c1F | active
C[C@H]1CN([C@@H](C)CO)C(=O)c2cccc(NS(=O)(=O)c3ccc(Cl)cc3)c2O[C@@H]1CN(C)Cc1ccc(-c2ccccc2)cc1 | inactive
C[C@H](CO)N1C[C@H](C)[C@@H](CN(C)Cc2ccc(Oc3ccccc3)cc2)Oc2ccc(NC(=O)Nc3cccc4ccccc34)cc2C1=O | inactive
Cc1cn(-c2cc(NC(=O)c3ccc(C)c(Nc4nccc(-c5cnccn5)n4)c3)cc(C(F)(F)F)c2)cn1 | active
C[C@@H]1CN([C@H](C)CO)C(=O)c2c(c3ccccc3n2C)-c2ccccc2CO[C@H]1CN(C)Cc1ccc2c(c1)OCO2 | inactive
C[C@@H]1CCCCO[C@@H](CN(C)Cc2ccc3c(c2)OCO3)[C@@H](C)CN([C@@H](C)CO)C(=O)c2cc(NC(=O)Cc3ccccc3)ccc2O1 | inactive
Cn1c(=O)[nH]c(=O)c2c1nc(N1CCN(CCO)CC1)n2CC(=O)c1ccccc1 | inactive
CC(C)(C)[S@@](=O)N1Cc2cc(C(=O)NCCc3ccncc3)nc(-c3cccc(-c4ccccc4)c3)c2[C@H]1CCO | active
C[C@@H]1CCCCO[C@@H](CN(C)Cc2ccccc2)[C@H](C)CN([C@H](C)CO)C(=O)c2cc(NC(=O)Nc3ccc(C(F)(F)F)cc3)ccc2O1 | inactive
C=CC[C@H](CC(=O)N[C@@H](CO)Cc1ccccc1)C(=O)N[C@@H](COC(=O)[C@@H](CC=C)Cc1ccc(F)cc1)Cc1c[nH]c2ccccc12 | inactive
C[C@H](CO)N1C[C@H](C)[C@H](CN(C)S(=O)(=O)c2cn(C)cn2)Oc2ccc(NC(=O)Cc3ccccc3)cc2C1=O | inactive
C[C@H](CO)N1C[C@H](C)[C@@H](CN(C)C(=O)Nc2ccc(C(F)(F)F)cc2)Oc2c(NC(=O)Nc3ccc(C(F)(F)F)cc3)cccc2C1=O | active
C[C@H]1CN([C@@H](C)CO)C(=O)c2cc(NC(=O)Nc3ccc(F)cc3)ccc2O[C@@H]1CN(C)C(=O)Nc1cccc2ccccc12 | inactive
C1CCC(C(CC2CCCCN2)C2CCCCC2)CC1.O=C(O)C=CC(=O)O (stereo not given) | active
Cc1ccc(S(=O)(=O)Nc2ccc3c(c2)C(=O)N([C@H](C)CO)C[C@H](C)[C@H](CN(C)C(=O)Nc2ccc(F)cc2)OCCCC[C@H](C)O3)cc1 | inactive
COc1ccccc1C#Cc1ccc2c(c1)O[C@H](CN(C)Cc1cccnc1)[C@@H](C)CN([C@H](C)CO)S2(=O)=O | inactive
C[C@H](CO)N1C[C@H](C)[C@@H](CN(C)Cc2ccc(Oc3ccccc3)cc2)Oc2ccc(NS(=O)(=O)c3ccccc3)cc2C1=O | inactive
COc1ccc(NC(=O)N(C)C[C@@H]2Oc3ccc(NC(=O)CCCCCC(=O)Nc4ccccc4N)cc3C(=O)N([C@@H](C)CO)C[C@@H]2C)cc1 | inactive
O=C(CCCCCNC(=O)OCc1ccc(CO[C@@H]2C[C@H](C3CCCCC3)C=C(C(=O)N3CCN(Cc4ccc5c(c4)OCO5)CC3)O2)cc1)NO | inactive
C[C@@H]1CN([C@@H](C)CO)C(=O)Cc2cc(NS(C)(=O)=O)ccc2O[C@@H]1CN(C)Cc1ccc(C(F)(F)F)cc1 | inactive
C[C@@H]1CN([C@@H](C)CO)C(=O)c2cc(NS(=O)(=O)c3cccs3)ccc2O[C@@H](C)CCCCO[C@H]1CN(C)Cc1ccccc1 | inactive
O=C(C[C@H]1CC[C@H]2[C@@H](COC[C@@H](O)CN2S(=O)(=O)c2ccc(Cl)cc2)O1)N[C@H]1CCN(Cc2ccccc2)C1 | inactive
COc1ccc2c3c(n(c2c1)C)[C@@H](CO)N(CC1CCOCC1)C[C@]13CCN(CC1)C(=O)c1cnccn1 | inactive

SMILES | cytotoxicity call
CC[C@@H](C)SSc1ncc[nH]1 | active
COc1ccc(NC(=O)Nc2ccc3c(c2)C(=O)N([C@@H](C)CO)C[C@H](C)[C@@H](CN(C)Cc2ccc(-c4ccccc4)cc2)O3)cc1 | active
Cc1noc(C)c1S(=O)(=O)N(C)C[C@H]1Oc2ccc(NC(=O)Nc3ccc4c(c3)OCO4)cc2C(=O)N([C@H](C)CO)C[C@@H]1C | inactive
C[C@@H]1CCCCO[C@@H](CN(C)Cc2ccc(C(F)(F)F)cc2)[C@@H](C)CN([C@H](C)CO)C(=O)c2cc(NS(=O)(=O)c3ccc(Cl)cc3)ccc2O1 | inactive
Cc1ccc(S(=O)(=O)Nc2ccc3c(c2)C(=O)N([C@H](C)CO)C[C@@H](C)[C@@H](CN(C)Cc2ccc(C(F)(F)F)cc2)O3)cc1 | active
C[C@@H]1CN([C@H](C)CO)C(=O)c2cc(NC(=O)C3CC3)ccc2O[C@H]1CN(C)S(=O)(=O)c1cccs1 | inactive
C[C@H]1CN([C@@H](C)CO)C(=O)Cc2cc(NS(=O)(=O)c3ccc(Cl)cc3)ccc2O[C@H]1CN(C)C(=O)Nc1ccc(C(F)(F)F)cc1 | inactive
N=C(N)N.O=C(O)O | inactive
COc1ccc(CN(C)C[C@H]2OCCCC[C@H](C)Oc3ccc(NC(=O)c4ccccc4)cc3C(=O)N([C@@H](C)CO)C[C@H]2C)cc1 | inactive
C[C@@H]1CN([C@@H](C)CO)C(=O)c2cc(NC(=O)NC3CCCCC3)ccc2O[C@@H](C)CCCCO[C@H]1CN(C)Cc1ccc(C(F)(F)F)cc1 | inactive
Cc1ccc(S(=O)(=O)Nc2ccc3c(c2)CC(=O)N([C@H](C)CO)C[C@@H](C)[C@H](CN(C)Cc2ccc(C(F)(F)F)cc2)O3)cc1 | inactive
CN(c1ncccc1CNc1nc(Nc2ccc3c(c2)CC(=O)N3)ncc1C(F)(F)F)S(C)(=O)=O | active
COC(=O)CCCCCCC(=O)Nc1ccc(NC(=O)CCCC[P+](c2ccccc2)(c2ccccc2)c2ccccc2)cc1 | inactive
C[C@@H]1CN([C@@H](C)CO)C(=O)c2cc(NS(=O)(=O)c3ccccc3)ccc2O[C@H]1CN(C)Cc1ccc(Oc2ccccc2)cc1 | inactive
C[C@H]1CN([C@@H](C)CO)C(=O)CCCn2nncc2CO[C@H]1CN(C)C(=O)c1cc(-c2ccccc2)on1 | inactive
Cc1ccc(-c2cnc3c(c2)C(=O)N([C@@H](C)CO)C[C@@H](C)[C@H](CN(C)C(=O)Cc2ccncc2)O3)cc1 | inactive
C[C@H](CO)N1C[C@H](C)[C@@H](CN(C)C(=O)Nc2ccc(F)cc2)Oc2ccc(NC(=O)Nc3ccc(C(F)(F)F)cc3)cc2C1=O | inactive
C[C@H]1CN([C@@H](C)CO)C(=O)Cc2cc(NC(=O)Nc3cccc4ccccc34)ccc2O[C@@H]1CN(C)Cc1ccc(C(F)(F)F)cc1 | inactive
C[C@H]1CN([C@@H](C)CO)C(=O)c2cccc(NC(=O)C3CCCCC3)c2O[C@H]1CN(C)Cc1ccc(Oc2ccccc2)cc1 | inactive
Cc1ccc(S(=O)(=O)Nc2ccc3c(c2)C(=O)N([C@@H](C)CO)C[C@@H](C)[C@@H](CN(C)C(=O)Nc2ccc(C(F)(F)F)cc2)O3)cc1 | inactive
COc1cc(C(=O)N2CCC(N3CCN(C)CC3)CC2)ccc1Nc1ncc2c(n1)N(C)c1ccccc1C(=O)N2C | inactive
C[C@@H]1CN([C@H](C)CO)C(=O)c2cc(NC(=O)Nc3cccc4ccccc34)ccc2O[C@@H](C)CCCCO[C@@H]1CN(C)Cc1ccccc1 | inactive

From the antibiotic and cytotoxicity screens of Wong et al. (2023)
